From PubChem BioAssay (Tox21) come the findings set out here.

Assay [1] in a line: qHTS assay to identify small molecule agonists of the sonic hedgehog signaling (Shh) pathway (AID 1259368; calls by dose curve;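 note: NIH/3T3-derived 3T3Gli1-Luc cells carrying a stable Gli1-driven firefly luciferase reporter; series mostly up to about 92 µM; nearly all actives have a fitted effect of over 15% in size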). In a few lines: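 Luminescence was read after 30 min at room temperature with luciferase reagent. Before that, 3T3Gli1-Luc cells (NIH/3T3 clone, stable Gli1-Luc reporter; 2,000/well) were exposed to compounds for 24 hr at 37C, 5% CO2, compounds being added 4 hr post-plating.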
In general terms: qHTS replaces the single test concentration by a dilution series.

Assay [2] concerns the target Estrogen receptor beta (Homo sapiens) (UniProt Q92731). Briefly: qHTS assay to identify small molecule agonists of the estrogen receptor beta (ER-beta) signaling pathway (AID 1259377; active = well fitted activation curve with a large enough effect in the signal ratio in the repeat runs, not every such curve was filed as active; the % refers to the signal ratio). In a few lines:
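A UAS-controlled beta-lactamase reporter in ER-beta-UAS-bla HEK293T cells reports receptor activation. Compounds act for 16 hr at 37C in 2% charcoal-stripped serum, and a FRET substrate is read by fluorescence after 2 hours.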

The nature of assay [3]: qHTS assay to identify small molecule agonists of the estrogen receptor beta (ER-beta) signaling pathway - cell viability counter screen (AID 1259380). Note: nearly all actives have a fitted effect of over 30% in size. An outline of the steps: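 Cell viability counter screen: CellTiter-Glo luminescence (30 min, room temperature) measured in the same wells as the beta-lactamase readout, after 16 hr compound exposure at 37C of ER-beta-bla HEK293T cells in 2% charcoal-stripped FBS medium.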

For assay [4], the target named is Androgen receptor (Homo sapiens) (UniProt P10275). In words: qHTS assay to identify small molecule agonists of the androgen receptor (AR) signaling pathway in the presence of an antagonist (AID 1259381; calls by dose curve; note: nearly all actives have a fitted effect of over 15% in size). In a few lines:
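Agonist-mode confirmation run against 3.0 uM final nilutamide: compounds titrated at 15 concentrations onto MDA-kb2 MMTV-luciferase reporter cells. Luminescence measured with ONE-Glo following 16 hr incubation, 37C, 0% CO2.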

The nature of assay [5]: qHTS assay to identify small molecule antagonists of the estrogen receptor beta (ER-beta) signaling pathway - cell viability counter screen (AID 1259382). Note: nearly all actives have a fitted effect of over 55% in size. Note: potency is the fitted concentration of half-maximal effect. An outline of the steps:
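Cytotoxicity was measured in the same wells by CellTiter-Glo luminescence after 30 min at room temperature. Cells were ER-beta-bla HEK293T in charcoal-stripped serum, given compound together with 1 nM E2 and incubated 16 h at 37C.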

Assay [6] concerns the target Estrogen receptor (Homo sapiens) (UniProt P03372). Briefly: qHTS assay to identify small molecule agonists of the estrogen receptor alpha (ER-alpha) signaling pathway in the presence of an antagonist (AID 1259383; calls by dose curve; note: top concentration of the series differs between compounds; nearly all actives have a fitted effect of over 15% in size). In a few lines:
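Agonist-mode confirmation run in the presence of 10.0nM (final) ICI-182,780 antagonist. The reporter was ERE-driven luciferase in VM7Luc4E2 cells, grown in charcoal-stripped serum. Cells were exposed to 15-concentration compound series for 22hr, then ONE-Glo luminescence was read.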

Assay [7] in a line: qHTS assay to identify small molecule agonists or antagonists of the thyroid stimulating hormone receptor (TSHR) signaling pathway - wild type cell line counter screen (AID 1259384; calls by dose curve). In a few lines:
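Wild-type Hek293 cells, 800/well, 18 h at 37C, then compound with Ro20-1724 for 30 min RT. cAMP by HTRF (cAMP-d2/anti-cAMP cryptate), 1 h RT, fluorescence read. 15 concentrations, triplicates.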

In assay [8] the target is Thyrotropin receptor (Homo sapiens) (UniProt P16473). Briefly: qHTS assay to identify small molecule antagonists of the thyroid stimulating hormone receptor (TSHR) signaling pathway (AID 1259385; calls by dose curve; note: nearly all actives have a fitted effect of over 20% in size; note: potency is the fitted concentration of half-maximal effect). An outline of the steps:
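TSHR-HEK293 cells (800/well) plated 18 h, then compounds with Ro20-1724 and TSH at 1.5 ng/mL final, 30 min at room temperature. cAMP quantified by HTRF (cAMP-d2/anti-cAMP-cryptate, 1 h); 15 concentrations in triplicate.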

A short description of assay [9]: qHTS assay to identify small molecule agonists of the estrogen receptor alpha (ER-alpha) signaling pathway in the presence of an antagonist - cell viability counter screen (AID 1259386). Note: series mostly up to about 92 µM; nearly all actives have a fitted effect of over 30% in size. An outline of the steps:
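Compounds tested at 15 concentrations for 22 h at 37C alongside 10.0nM (final) ICI-182,780 antagonist, in VM7Luc4E2 cells grown in phenol red-free, charcoal-stripped medium. Viability read by CellTiter-Fluor fluorescence after 1 h reagent incubation.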

The target of assay [10] is Progesterone receptor (Homo sapiens) (UniProt P06401). In words: qHTS assay to identify small molecule antagonists of the progesterone receptor (PR) signaling pathway (AID 1346795; active = well fitted inhibition curve with a large enough effect in the signal ratio in the repeat runs, not every such curve was filed as active; the % refers to the signal ratio; note: potency is the fitted concentration of half-maximal effect). An outline of the steps: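 HEK293T PR-UAS-bla reporter cells in charcoal-stripped serum (2%) received compound after a 6 hr settling period, followed by R5020 agonist at 1 nM final; 16 hr incubation preceded the FRET substrate step and fluorescence measurement.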
Progesterone receptor (Homo sapiens), sequence (P06401 whole entry, looked up): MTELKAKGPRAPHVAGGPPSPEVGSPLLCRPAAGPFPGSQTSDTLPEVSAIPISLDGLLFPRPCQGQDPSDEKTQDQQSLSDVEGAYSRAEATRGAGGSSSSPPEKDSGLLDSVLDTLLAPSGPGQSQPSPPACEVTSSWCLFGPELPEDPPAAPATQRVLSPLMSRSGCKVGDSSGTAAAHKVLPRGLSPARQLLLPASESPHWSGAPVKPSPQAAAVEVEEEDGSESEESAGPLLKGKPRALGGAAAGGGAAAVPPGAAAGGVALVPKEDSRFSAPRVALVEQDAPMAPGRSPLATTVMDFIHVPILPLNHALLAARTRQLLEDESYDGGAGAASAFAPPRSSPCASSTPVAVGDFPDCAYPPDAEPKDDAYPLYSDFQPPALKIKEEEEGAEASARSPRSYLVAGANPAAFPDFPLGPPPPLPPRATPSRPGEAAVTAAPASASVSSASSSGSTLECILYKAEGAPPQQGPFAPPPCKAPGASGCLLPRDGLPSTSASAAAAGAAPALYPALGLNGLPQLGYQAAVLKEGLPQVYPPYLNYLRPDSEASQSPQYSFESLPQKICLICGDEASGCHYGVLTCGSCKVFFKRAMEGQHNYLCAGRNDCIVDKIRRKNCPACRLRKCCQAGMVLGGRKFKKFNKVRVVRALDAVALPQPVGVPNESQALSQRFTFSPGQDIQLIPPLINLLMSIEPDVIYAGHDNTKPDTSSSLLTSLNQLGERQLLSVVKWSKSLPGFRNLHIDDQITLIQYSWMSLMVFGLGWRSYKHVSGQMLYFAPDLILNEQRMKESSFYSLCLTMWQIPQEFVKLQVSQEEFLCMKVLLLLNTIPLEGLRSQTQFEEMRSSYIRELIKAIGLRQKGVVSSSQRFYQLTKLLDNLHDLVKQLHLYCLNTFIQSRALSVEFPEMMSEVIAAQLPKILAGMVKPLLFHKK

Assay [11] in a line: qHTS assay to identify small molecule antagonists of the TGF-beta/Smad signaling pathway - cell viability counter screen (AID 1346824). Note: nearly all actives have a fitted effect of over 50% in size. In a few lines: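 SBE-bla HEK 293T cells, incubated overnight, then compound plus 0.25 ng/mL TGF-beta1 (stock added) for 5 hr at 37 C. Viability was read in the same wells by CellTiter-Glo luminescence after 30 min at room temperature.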
Assay [12] is described as follows: qHTS assay to identify small molecule agonists of the TGF-beta/Smad signaling pathway - cell viability counter screen (AID 1346829). Note: top concentration of the series differs between compounds; nearly all actives have a fitted effect of over 45% in size. In a few lines:
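CellTiter-Glo luminescence readout; SBE-bla HEK 293T cells, overnight plating, compound 5 hr at 37 C/5% CO2, then bla substrate 2 hr RT, then CellTiter-Glo 30 min RT.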

Assay [13] is described as follows: qHTS assay to identify small molecule agonists of the TGF-beta/Smad signaling pathway (AID 1346859; active = well fitted activation curve with a large enough effect in the signal ratio in the repeat runs, not every such curve was filed as active; the % refers to the signal ratio; note: series mostly up to about 77 µM). An outline of the steps: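 Smad-responsive beta-lactamase reporter cells (HEK 293T) received compounds from DMSO stocks after overnight attachment, were incubated 5 hr, then treated 2 hr with FRET substrate before dual-emission fluorescence measurement (405 nm excitation).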

Assay [14] has as its target Thyrotropin-releasing hormone receptor (Homo sapiens) (UniProt P34981). In words: qHTS assay to identify small molecule antagonists of the thyrotropin-releasing hormone receptor (TRHR) signaling pathway (AID 1346877; active = well fitted inhibition curve with a large enough effect in the repeat runs, not every such curve was filed as active; note: series mostly up to about 51 µM). In a few lines: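 Antagonist mode: after a 5 min room-temperature compound exposure, cells were stimulated with 1 nM (final) TRH. Dye-loaded TRHR-HEK293 cells were used, and calcium-dependent fluorescence was followed for 3 min, with 15-point titrations run in triplicate.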

Assay [15] in a line: qHTS assay to identify small molecule agonists of the androgen receptor (AR) signaling pathway in the presence of an antagonist - cell viability counter screen (AID 1259379). Note: nearly all actives have a fitted effect of over 25% in size. Note: potency is the fitted concentration of half-maximal effect. In a few lines: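 Cytotoxicity counter-screen run in the same wells as the nilutamide-challenged (3.0 µM final) AR agonist assay in MDA-kb2 cells. Compounds tested at 15 concentrations for 16 h, 37 °C without CO2; CellTiter-Fluor fluorescence read.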

Assay [16] deals with Progesterone receptor (Homo sapiens) (UniProt P06401). Briefly: qHTS assay to identify small molecule agonists of the progesterone receptor (PR) signaling pathway (AID 1346784; calls by dose curve; note: nearly all actives have a fitted effect of over 30% in size). An outline of the steps:
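Agonist mode, quantitative HTS format in a HEK 293T line expressing a UAS-controlled beta-lactamase reporter; 16 hr compound exposure at 37C in 2% charcoal-stripped FBS, then LiveBLAzer B/G FRET fluorescence.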

Assay [17] is described as follows: qHTS assay to identify small molecule antagonists of the progesterone receptor (PR) signaling pathway - cell viability counter screen (AID 1346798). Note: series mostly up to about 92 µM; nearly all actives have a fitted effect of over 50% in size. An outline of the steps: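 Same-well multiplex: after 16 hr at 37C with compound and R5020 stimulation, HEK293T cells carrying a UAS-bla reporter received LiveBLAzer substrate (2 hr RT), then CellTiter-Glo (30 min RT) for luminescent viability.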

Assay [18] can be described thus: qHTS assay to identify small molecule agonists of the progesterone receptor (PR) signaling pathway - cell viability counter screen (AID 1346799; calls by dose curve; note: nearly all actives have a fitted effect of over 45% in size). In a few lines:
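Counter screen for cytotoxicity: compound-treated PR-UAS-bla HEK293T cells (16 hr, 37C, 5% CO2) were assayed with CellTiter-Glo, luminescence measured after 30 min at room temperature.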

Records with an inconclusive call do not appear. Calls of active or inactive are those of the source. Unless noted, calls come from the whole dose curve; as a rule, active = well fitted curve in the direction sought with a large enough effect in the repeat runs; inconclusive = weak or mixed curves; inactive = no such curve, though single readings can be large; an effect the other way counts as inactive or inconclusive.

Thyrotropin-releasing hormone receptor (Homo sapiens), sequence (P34981 whole entry, looked up): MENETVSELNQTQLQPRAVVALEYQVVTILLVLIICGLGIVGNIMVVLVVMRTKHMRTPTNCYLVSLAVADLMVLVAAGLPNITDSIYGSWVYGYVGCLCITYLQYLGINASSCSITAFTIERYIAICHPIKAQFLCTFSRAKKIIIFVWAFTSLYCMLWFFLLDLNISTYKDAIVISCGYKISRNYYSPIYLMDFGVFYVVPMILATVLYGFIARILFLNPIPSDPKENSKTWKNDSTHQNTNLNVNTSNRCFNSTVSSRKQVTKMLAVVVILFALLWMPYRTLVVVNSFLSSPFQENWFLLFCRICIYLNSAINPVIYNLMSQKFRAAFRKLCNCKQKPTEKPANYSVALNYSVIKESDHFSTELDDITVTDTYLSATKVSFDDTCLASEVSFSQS
Estrogen receptor (Homo sapiens), sequence (P03372 whole entry, looked up): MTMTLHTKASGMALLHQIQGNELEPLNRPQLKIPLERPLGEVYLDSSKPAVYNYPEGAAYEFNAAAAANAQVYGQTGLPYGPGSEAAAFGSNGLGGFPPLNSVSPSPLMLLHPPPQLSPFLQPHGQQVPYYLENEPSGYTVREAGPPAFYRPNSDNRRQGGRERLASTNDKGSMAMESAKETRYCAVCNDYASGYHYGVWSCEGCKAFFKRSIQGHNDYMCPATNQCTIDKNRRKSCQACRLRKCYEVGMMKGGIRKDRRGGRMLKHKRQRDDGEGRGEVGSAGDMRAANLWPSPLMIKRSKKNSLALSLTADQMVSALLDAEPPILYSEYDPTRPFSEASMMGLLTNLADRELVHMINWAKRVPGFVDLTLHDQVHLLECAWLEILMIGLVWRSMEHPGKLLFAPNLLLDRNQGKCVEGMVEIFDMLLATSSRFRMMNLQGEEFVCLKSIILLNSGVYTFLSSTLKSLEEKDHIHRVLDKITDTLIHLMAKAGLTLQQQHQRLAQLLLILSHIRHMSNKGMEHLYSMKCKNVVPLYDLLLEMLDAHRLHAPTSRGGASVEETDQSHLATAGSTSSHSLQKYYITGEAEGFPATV
Thyrotropin receptor (Homo sapiens), sequence (P16473 whole entry, looked up): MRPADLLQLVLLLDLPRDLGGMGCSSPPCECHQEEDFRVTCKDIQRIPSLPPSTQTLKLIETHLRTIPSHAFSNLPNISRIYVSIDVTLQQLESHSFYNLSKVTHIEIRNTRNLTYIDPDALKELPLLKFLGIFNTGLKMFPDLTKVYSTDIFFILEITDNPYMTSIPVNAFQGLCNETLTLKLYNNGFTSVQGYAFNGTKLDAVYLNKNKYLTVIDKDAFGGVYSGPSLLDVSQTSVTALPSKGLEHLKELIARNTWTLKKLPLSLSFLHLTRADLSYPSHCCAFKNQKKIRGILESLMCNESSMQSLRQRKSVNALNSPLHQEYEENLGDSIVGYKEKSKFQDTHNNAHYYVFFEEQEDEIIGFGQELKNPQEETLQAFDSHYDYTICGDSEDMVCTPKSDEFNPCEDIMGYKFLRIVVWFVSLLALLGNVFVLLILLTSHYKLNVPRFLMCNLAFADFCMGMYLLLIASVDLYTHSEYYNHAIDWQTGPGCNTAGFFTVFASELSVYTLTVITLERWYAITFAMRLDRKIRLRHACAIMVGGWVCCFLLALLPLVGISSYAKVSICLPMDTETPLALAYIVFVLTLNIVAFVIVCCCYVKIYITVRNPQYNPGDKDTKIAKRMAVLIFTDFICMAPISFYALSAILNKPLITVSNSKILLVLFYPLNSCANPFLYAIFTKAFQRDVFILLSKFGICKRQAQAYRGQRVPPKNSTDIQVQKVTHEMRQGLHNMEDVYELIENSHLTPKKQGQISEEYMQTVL
Estrogen receptor beta (Homo sapiens), sequence (Q92731 whole entry, looked up): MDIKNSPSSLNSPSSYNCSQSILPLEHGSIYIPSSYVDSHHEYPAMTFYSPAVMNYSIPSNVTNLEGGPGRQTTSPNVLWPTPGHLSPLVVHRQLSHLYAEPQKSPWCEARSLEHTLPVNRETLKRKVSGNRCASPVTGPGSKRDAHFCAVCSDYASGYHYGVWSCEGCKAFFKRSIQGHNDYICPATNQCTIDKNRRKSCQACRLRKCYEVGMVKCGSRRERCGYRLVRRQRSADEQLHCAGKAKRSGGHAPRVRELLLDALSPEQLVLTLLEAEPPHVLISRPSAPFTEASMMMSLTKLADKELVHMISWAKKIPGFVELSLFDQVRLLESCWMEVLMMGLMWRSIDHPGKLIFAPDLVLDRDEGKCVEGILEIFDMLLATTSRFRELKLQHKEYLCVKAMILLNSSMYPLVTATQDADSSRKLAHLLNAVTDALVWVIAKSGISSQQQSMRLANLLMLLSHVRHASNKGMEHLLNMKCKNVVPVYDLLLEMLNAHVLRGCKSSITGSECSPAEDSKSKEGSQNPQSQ
Androgen receptor (Homo sapiens), sequence (P10275 whole entry, looked up): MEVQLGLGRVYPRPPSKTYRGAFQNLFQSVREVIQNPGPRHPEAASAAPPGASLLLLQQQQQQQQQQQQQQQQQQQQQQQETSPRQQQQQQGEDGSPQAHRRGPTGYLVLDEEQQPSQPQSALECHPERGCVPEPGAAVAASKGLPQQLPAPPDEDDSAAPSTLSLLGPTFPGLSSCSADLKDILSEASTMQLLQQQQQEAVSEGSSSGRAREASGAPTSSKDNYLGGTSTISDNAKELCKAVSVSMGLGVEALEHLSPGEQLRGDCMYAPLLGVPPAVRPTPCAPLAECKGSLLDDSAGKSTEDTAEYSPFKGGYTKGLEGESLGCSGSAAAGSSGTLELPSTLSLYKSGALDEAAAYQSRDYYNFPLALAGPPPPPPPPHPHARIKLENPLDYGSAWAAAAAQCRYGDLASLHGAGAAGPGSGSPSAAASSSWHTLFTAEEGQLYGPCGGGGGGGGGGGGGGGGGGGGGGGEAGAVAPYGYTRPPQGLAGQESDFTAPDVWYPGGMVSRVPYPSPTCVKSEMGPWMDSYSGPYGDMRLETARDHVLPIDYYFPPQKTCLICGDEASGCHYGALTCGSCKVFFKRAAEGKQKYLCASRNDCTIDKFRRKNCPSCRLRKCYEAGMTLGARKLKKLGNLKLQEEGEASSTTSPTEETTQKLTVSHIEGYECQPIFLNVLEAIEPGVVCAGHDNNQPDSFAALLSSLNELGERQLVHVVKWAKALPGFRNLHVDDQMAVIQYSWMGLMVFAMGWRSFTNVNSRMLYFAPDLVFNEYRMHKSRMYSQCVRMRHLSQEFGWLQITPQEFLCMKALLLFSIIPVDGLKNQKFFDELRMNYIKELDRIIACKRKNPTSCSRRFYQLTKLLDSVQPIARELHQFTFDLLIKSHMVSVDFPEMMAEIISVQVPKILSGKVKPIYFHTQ

Take `COC(=O)C1=C(C)NC(C)=C(C(=O)OC(C)(C)CN(C)CCC(c2ccccc2)c2ccccc2)C1c1cccc([N+](=O)[O-])c1` (centres undefined): the Potency result in [1], in assay [2], in [3], in assay [4], in assay [5] and in assay [6] was “inactive” in each case. Further, the Potency result in assay [7], in [8], in assay [9], in assay [12] and in [13] was “inactive” in each case. Also, the Potency in [10] is 6.68 µM (active). The outcome in [11] and in [14] was inactive.

Take `CC/C=C\C/C=C\C/C=C\CCCCCCCC(=O)OCC`: the Potency result in assay [1], in [2], in assay [15], in [7], in [9] and in assay [16] was “inactive” each time. Also, the Potency result in assay [10], in [17] and in assay [13] was “inactive” each time. For the same compound, the outcome in assay [14] was inactive.

As to `CN(C)CC/C=C1\c2ccccc2Sc2ccc(Cl)cc21`, the Potency result in assay [1], in assay [4], in assay [6], in [7], in assay [9] and in assay [16] was “inactive” throughout. The Potency result in assay [13] was “inactive”. The Potency in assay [15] was 29.8 µM (active); in assay [5] it was 18.8 µM (active); in [8] it was 26.6 µM (active); in assay [10], 21.1 µM (active). The compound was called inactive in assay [11] and in [14].

For `O=C(/C=C/c1ccc([N+](=O)[O-])cc1)c1ccccc1`, the Potency result in [1], in [5], in [6], in [7], in assay [8] and in assay [9] was “inactive” each time. Besides, the Potency entry in [16], in assay [17], in assay [18] and in assay [12] was “inactive” in each case. In addition, the outcome in [11] was inactive.

As to `O=S(=O)(O)CO`, the Potency result in [1], in [15], in assay [3], in assay [7], in [8] and in assay [9] was “inactive” in each case. In addition, the Potency result in assay [10], in [17], in [12] and in [13] was “inactive” in each case. Moreover, the result in assay [14] was inactive.

`Cc1ccc(NC(=O)N(C)C)cc1NC(=O)N(C)C`: the Potency result in assay [1], in assay [15], in assay [3], in assay [7], in assay [8] and in assay [9] was “inactive” in each case. Further, the Potency result in assay [16], in [10], in assay [17], in [18], in [12] and in [13] was “inactive” in each case. Besides, the compound was called inactive in [11] and in assay [14].

Regarding `COc1ccc(C)cc1`, the Potency result in assay [1], in assay [15], in assay [3], in assay [5], in [7] and in assay [8] was “inactive” throughout. The Potency entry in assay [9], in assay [16], in [10], in assay [17], in assay [12] and in assay [13] was “inactive” throughout. Further, the result in assay [11] was inactive.

For `O=C1c2ccccc2C(=O)c2c(O)ccc(O)c21`, the Potency entry in [1], in [3], in assay [5], in [9], in assay [16] and in [10] was “inactive” each time. The Potency result in assay [18] and in assay [12] was “inactive” in each case. The compound was called inactive in assay [14].

As for `CC1C(C)(C)C2=C(C(=O)CCC2)C1(C)C` (centres undefined), the Potency entry in assay [1], in assay [15], in assay [5], in assay [6], in assay [7] and in assay [8] was “inactive” throughout. The Potency entry in assay [9], in assay [16], in assay [10], in assay [17], in [18] and in [13] was “inactive” each time. Further, the compound was classed as inactive in assay [11] and in assay [14].

Turning to `CCC1CCC(CCC(=O)O)C1` (centres undefined), the Potency result in [1], in [15], in [7], in assay [8], in assay [9] and in assay [16] was “inactive” each time. Also, the Potency result in assay [17] and in [13] was “inactive” throughout. Further, the call in assay [11] and in assay [14] was inactive.
